In PubChem BioAssay (Tox21):
Several values for one entry are separate records, joined by “and”; a condition that tells them apart may be missing. Equal entries are not always repeated. Results filed as inconclusive are left out. Activity calls are given as the source filed them. Unless noted, the call rests on the fitted dose curve; in most records, active means well fitted curve in the direction sought with a large enough effect in the repeat runs; inconclusive means weak or mixed curves; inactive means no such curve, though single readings can be large; an effect the other way counts as inactive or inconclusive.

Experiments:
[1] = qHTS assay for small molecule agonists of the p53 signaling pathway (AID 651631; calls by dose curve; further: nearly all actives have a fitted effect of over 15% in size; further: potency means the concentration at half of the fitted maximal effect)
Procedure, shortened: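 p53RE-bla HCT-116 cells; compounds 16 h, 37 °C; LiveBLAzer B/G FRET substrate 2 h RT; fluorescence intensity read-out, qHTS format.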

[2] = qHTS assay for small molecules that induce genotoxicity in human embryonic kidney cells expressing luciferase-tagged ATAD5 (AID 651632); further: nearly all actives have a fitted effect of over 15% in size
Procedure, shortened: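 HEK293T cells carrying luciferase-tagged ATAD5 were given compound or DMSO vehicle and incubated 16 hr at 37C, 5% CO2. Luciferase activity was read after 30 min at room temperature with Amplite; a rise signals genotoxic stress.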

[3] = qHTS assay for small molecule agonists of the p53 signaling pathway - cell viability (AID 651633; calls by dose curve; further: nearly all actives have a fitted effect of over 30% in size; further: potency means the concentration at half of the fitted maximal effect)
Procedure, shortened: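 p53RE-bla cells were treated with compound for 16 hours at 37 C. Cytotoxicity was then measured as CellTiter-Glo luminescence after 30 min at room temperature.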

[4] = qHTS assay for small molecule disruptors of the mitochondrial membrane potential - cell viability (AID 720634; calls by dose curve; further: nearly all actives have a fitted effect of over 20% in size; further: potency means the concentration at half of the fitted maximal effect)
Procedure, shortened: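 HepG2 cells, 2,000 per well, attached overnight, then treated 1 hr at 37 C, 5% CO2. Viability read as ATP by CellTiter-Glo luminescence after 30 min at room temperature. Read in the same wells as the m-MPI membrane-potential dye assay.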

[5] = qHTS assay for small molecule disruptors of the mitochondrial membrane potential (AID 720635); further: potency means the concentration at half of the fitted maximal effect
Procedure, shortened: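 HepG2 cells exposed to compound 1 hr at 37C, then Mito-MPS dye 30 min. Ratio read of aggregate (540/590 nm) versus monomer (490/535 nm) fluorescence.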

[6] = qHTS assay to test for compound auto fluorescence at 590 nm (red) in HepG2 cells (AID 720674); further: potency means the concentration at half of the fitted maximal effect
Procedure, shortened: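 HepG2 cells, 2,000 per well in MEM with 10% FBS, attached overnight at 37 C, then got 23 nL compound or DMSO. After 1 hr at 37 C, 5% CO2, red fluorescence was read at 540/590 nm against Rose Bengal sodium as reference.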

[7] = qHTS assay to test for compound auto fluorescence at 535 nm (green) in HepG2 cells (AID 720675); further: potency means the concentration at half of the fitted maximal effect
[8] = qHTS assay to test for compound auto fluorescence at 460 nm (blue) in HEK293 cells (AID 720678); further: potency means the concentration at half of the fitted maximal effect
Procedure, shortened: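 Triamterene serves as the blue fluorophore standard. Compound signal at 405/460 nm is read in HEK293 wells (2,000 cells, 10% dialyzed FBS) after overnight treatment at 37C.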

[9] = qHTS assay to test for compound auto fluorescence at 590 nm (red) in HEK293 cells (AID 720679); further: potency means the concentration at half of the fitted maximal effect
Procedure, shortened: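 We plated HEK293 cells in 10% dialyzed FBS medium, let them adhere for 4-5 hr, then added 23 nL compound. Overnight at 37C and 5% CO2 preceded fluorescence measurement at 540/590nm.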

[10] = qHTS assay for small molecules that induce genotoxicity in human embryonic kidney cells expressing luciferase-tagged ATAD5 - cell viability (AID 651634; calls by dose curve; further: nearly all actives have a fitted effect of over 25% in size; further: potency means the concentration at half of the fitted maximal effect)
Procedure, shortened: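 HEK293T cells carrying luciferase-tagged ATAD5, 2,000 cells/well, exposed to compound for 15.5 hr at 37C. Viability read as live-cell protease activity by CellTiter-Fluor fluorescence after 30 min at 37C.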

Measured: Potency
Tags describe the fitted curve by direction and shape or compound fluorescence and quenching.

O=C1OC(OC(=O)c2cccnc2Nc2cccc(C(F)(F)F)c2)c2ccccc21 (centres undefined)
active: [5] 24.8 µM
not listed: [10]
inactive: all other assays above

CCCCCCCCCCCCCCCC
inactive: all assays above

C(=C/c1ccccc1)/c1ccccc1
not listed: [4] | [5] | [8]
inactive: all other assays above

O=C(O)CC(=O)O
not listed: [5]
inactive: all other assays above

O=C(Nc1ccc(Cl)cc1)Nc1ccc(Cl)c(C(F)(F)F)c1
inactive: [2] | [6] | [7] | [9]
active: [1] 16.8 µM | [3] 26.6 µM | [10] 13.3 µM | [4] 1.5 µM | [5] 0.596 µM

C1CC(COCC2CO2)CCC1COCC1CO1 (centres undefined)
not listed: [10]
inactive: all other assays above

COC(=O)CC#N
not listed: [4] | [10]
inactive: all other assays above

O=C(O)CCCCCCC(=O)O
inactive: all assays above

CCN=c1cc2oc3cc(NCC)c(C)cc3c(-c3ccccc3C(=O)OCC)c-2cc1C
inactive: [2] | [4]
active: [1] 48.4 µM | [3] 60.9 µM and 15.4 µM | [10] 9.65 µM and 6.86 µM | [6] 3.55 µM and 3.98 µM | [7] 39.8 µM and 35.5 µM | [9] 4.47 µM [fluorescent] and 6.31 µM [fluorescent]

CCCCCCCCCCCCCCNCCO
not listed: [5] | [8] | [10]
inactive: all other assays above

CCC(C)(C)c1cc(O)c(C(C)(C)CC)cc1O
active: [1] 54.5 µM | [3] 43.3 µM | [5] 4.86 µM
not listed: [10]
inactive: all other assays above

C=CC(C)(CCC=C(C)C)OC(=O)/C=C/c1ccccc1 (centres undefined)
not listed: [5]
inactive: all other assays above

CCC(=O)OCCc1ccccc1
not listed: [8]
inactive: all other assays above

CC1CCCNC1 (centres undefined)
not listed: [5]
inactive: all other assays above

O=C(NO)c1ccccc1
active: [1] 65.3 µM
inactive: [10] | [4] | [6] | [7] | [9]

O=C1c2c(O)ccc([N+](=O)[O-])c2C(=O)c2c([N+](=O)[O-])ccc(O)c21
active: [3] 8.56 µM | [10] 9.6 µM | [4] 30.4 µM | [5] 0.054 µM
not listed: [1]
inactive: all other assays above

CCOC(=O)N1CCC(=C2c3ccc(Cl)cc3CCc3cccnc32)CC1
active: [1] 23.7 µM and 61.1 µM | [3] 68.6 µM | [10] 43.3 µM | [4] 27.3 µM | [5] 29.8 µM and 54.5 µM
inactive: [6] | [7] | [8] | [9]

CC(C)c1cccc(C(C)C)c1N1C(=O)c2ccc(O)cc2C1=O
inactive: [2] | [6] | [7] | [9]
active: [1] 1.54 µM | [4] 9.69 µM | [5] 1.22 µM | [8] 39.8 µM [fluorescent]

CCCCCCCC/C=C\CCCCCCCC(=O)OCCOC(=O)CCCCCCC/C=C\CCCCCCCC
active: [5] 79.8 µM
not listed: [2]
inactive: all other assays above

CCCSS/C(CCO)=C(\C)N(C=O)Cc1cnc(C)nc1N
not listed: [1]
inactive: all other assays above

O=C(c1ccccc1)c1cc(Cl)ccc1O
active: [5] 25.9 µM
not listed: [2]
inactive: all other assays above

C/C=C/C(=O)Oc1c(CCCCCC(C)C)cc([N+](=O)[O-])cc1[N+](=O)[O-]
active: [1] 0.864 µM | [3] 15.4 µM | [10] 19.3 µM | [4] 3.06 µM | [5] 0.109 µM
inactive: [6] | [7] | [8] | [9]

CC(=O)Oc1ccc(C2(c3ccc(OC(C)=O)cc3)Oc3ccccc3NC2=O)cc1
active: [1] 2.37 µM | [5] 23.7 µM
not listed: [2]
inactive: all other assays above
